In PubChem BioAssay AID1619 (SRMLSC, 2009):
The campaign covered roughly 220,000 compounds. About 830 (0.38%) were called active.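 The calls were made as follows: active = compound inhibiting the enzyme by more than half at any dose during confirmatory dose-response retesting; inconclusive = strong single-dose inhibitors picked by rank but not retested; inactive = the rest.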 A selection follows. Measured potencies and affinities stand elsewhere.

molecular target: Leucine aminopeptidase (Plasmodium falciparum (isolate 3D7)) (UniProt Q8IL11); assay: P. falciparum M17LAP inhibitors, primary screen, biochemical, fluorogenic H-Leu-NHMec substrate, 1536-well (AID 1619); details: recombinant M17LAP, H-Leu-NHMec fluorogenic kinetic assay; at 30 µM; stronger effect = higher value;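 also: plate controls were full reaction with DMSO carrier for no effect and no enzyme background for full effect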
Sequence (Q8IL11 whole entry, looked up): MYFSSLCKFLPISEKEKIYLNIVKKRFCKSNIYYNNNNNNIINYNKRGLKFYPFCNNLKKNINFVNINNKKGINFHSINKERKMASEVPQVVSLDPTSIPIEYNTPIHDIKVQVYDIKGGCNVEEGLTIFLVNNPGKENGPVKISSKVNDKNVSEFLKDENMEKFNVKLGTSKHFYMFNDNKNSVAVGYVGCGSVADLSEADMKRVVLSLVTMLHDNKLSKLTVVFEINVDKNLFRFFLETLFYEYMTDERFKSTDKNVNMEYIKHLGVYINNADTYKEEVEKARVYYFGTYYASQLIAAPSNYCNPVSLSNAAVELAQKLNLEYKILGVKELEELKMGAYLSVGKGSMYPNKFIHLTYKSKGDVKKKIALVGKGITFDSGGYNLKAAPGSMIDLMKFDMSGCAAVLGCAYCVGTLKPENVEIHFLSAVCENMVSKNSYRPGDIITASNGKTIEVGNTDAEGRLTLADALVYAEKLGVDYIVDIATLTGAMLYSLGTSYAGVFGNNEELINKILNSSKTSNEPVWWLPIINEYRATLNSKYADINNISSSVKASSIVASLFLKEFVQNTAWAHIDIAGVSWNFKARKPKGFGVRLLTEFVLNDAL

inhibition, inactive:
O=C(CSc1nnc2sc3ccccc3n12)c1ccco1 -1.98%, O=C(CC1SC(=NCCc2ccccc2)N(/N=C/c2cccs2)C1=O)Nc1ccc(Cl)cc1 (stereo not drawn) -1.78%, c1ccc2c(-c3cc(C4CCNCC4)[nH]n3)cccc2c1 -3.07%, CCCc1cc(C(=O)NCc2ccco2)no1 -5.04%, COc1ccccc1CC(=O)NNC(=O)c1cccs1 -2.69%, O=C(CSc1nccc(=O)[nH]1)N1CCN(c2ccccc2)CC1 5.66%, CCOC(=O)COc1ccc(S(=O)(=O)Nc2ccc3c(c2)OCCO3)cc1 2.78%, Cc1cc(=O)[nH]c(SCC(=O)Nc2ccc(C(=O)O)cc2)n1 8.39%, Cc1cc(C)nc(NC(=O)CSc2nccc(C)n2)n1 5.87%, COC(=O)c1ccc(NC(=O)CSc2nc(C)cc(=O)[nH]2)cc1 35.4%, COc1ccc(NC(=O)CSc2nc(C)cc(C)n2)cc1 44%, Cc1ccc(NC(=O)CSc2nc(O)cc(=O)n2C)cc1 7.3%, Cn1c(SCC(=O)Nc2ccc(Br)cc2)nc(O)cc1=O 10.4%, COc1ccc(NC(=O)CSc2nc(C)cc(C(F)(F)F)n2)cc1 19%, COc1ccc2nc(NC(=O)CSc3nccc(C)n3)sc2c1 1.42%, Cc1cc(C)n(-c2nnc(C)n2N)n1 1.79%, COc1ccc(-c2ccn(-c3cccc(F)n3)n2)cc1 10.6%, O=C(N/N=C/c1ccc2c(c1)OCO2)C(=O)Nc1ccccc1 5.86%, CC(=O)c1ccccc1OCCn1nnc(-c2ccc(C)cc2)n1 12.1%, CCCOc1ccc(-c2c(C(=O)N/N=C/c3ccc(C)cc3)nnn2-c2nonc2N)cc1 -4.98%, CCOC(=O)C1=C(Nc2ccc(C)cc2)CC(C)(O)C(C(=O)OCC)C1c1ccccc1 (stereo not drawn) 0.02%, Cc1cc(C)nc(N2CCC(C(=O)Nc3nnc(C)s3)CC2)n1 1.03%, CC(C)(C)Nc1nc2cc([N+](=O)[O-])ccc2o1 2.86%, Cc1cc(C)nc(SCC(=O)Nc2ccc(N3CCOCC3)cc2)n1 24.8%, Cc1nn(-c2nnc(C)c(=O)[nH]2)c(C)c1SCC(=O)Nc1ccc(C(C)C)cc1 63.3%, COc1ccc(NC(=O)CSc2ccc(C)cc2)cc1 -1.37%, Cc1nn(-c2nnc(C)c(=O)[nH]2)c(C)c1SCC(=O)Nc1ccc(F)cc1 46.2%, CCN(CC)c1ccc(NC(=O)CSc2nnc3nc(C)cc(C)n23)cc1 45.5%, COc1ccc(NC(=O)CSc2c(C)n[nH]c2C)cc1 21.7%, COc1ccc(Cc2nn3c(-c4ccccc4OC)nnc3s2)cc1 18.6%, CC1=CC(C)(C)n2c(O)c(N=N)c3c(C)c(C)cc1c32 14.8%, Cc1c(C(=O)NCCSCc2ccccc2Cl)cccc1[N+](=O)[O-] 4.93%, CCOc1ccc(NC(=O)Nc2cc(-c3ccccc3)sc2C(=O)OC)cc1 -2.36%, Cc1cc(C)nc(SCC(=O)Nc2ncc3c(n2)CCCC3=O)n1 -1.93%, Cc1nn(C)cc1CN(C)C(=O)c1nn2c(c1Cl)NC(c1cccs1)CC2C(F)(F)F (stereo not drawn) 11.7%, CC(C)(C)C(=O)N1CCC(O)(CS(=O)(=O)Cc2ccccc2Cl)CC1 13.8%, Cc1ccc(-n2c(SCC(=O)N3CCCc4ccccc43)nnc2-c2cccnc2)c(C)c1 7.68%, Cc1ccc(-n2c(SCC(N)=O)nnc2-c2cccnc2)c(C)c1 1.98%, Cc1cccc(C)c1NC(=S)N1CCC(c2ccccc2)C1 (stereo not drawn) 2.96%, O=c1nc(-c2ccccc2)c2cc(Cl)ccc2[nH]1 3.02%, COc1ccc(/C=C2\CCCC3C2=NN(C(=O)c2scnc2C)C3c2ccc(OC)c(OC)c2)cc1OC (stereo not drawn) -6.36%, Nc1nc2ncc(C(=O)c3cc(F)ccc3O)cc2s1 12.6%, Cc1[nH]nc2ncc(C(=O)c3cc(F)ccc3O)cc12 9.66%, CS(=O)(=O)Nc1nnc(Cc2ccccc2)s1 9.67%, CCCn1c(NCc2cccc(OC)c2O)nc2ccccc21 -4.67%, COc1cc(/C=N/n2c(C)n[nH]c2=S)ccc1OCc1ccc(F)cc1 -2.61%, CC(C)(C)OC(=O)N1CCCC1C(=O)O (stereo not drawn) -3.69%, O=C(Cn1cnc2ccccc2c1=O)c1c[nH]c2ccccc12 11.6%, CCOc1ccc(NC(=O)c2ccc3nccnc3c2)cc1 -3.72%, Cc1ccc(NC(=O)Nc2cccs2)cc1 22.4%, COc1ccc(NC(=O)Nc2ccc3nccnc3c2)cc1 37.8%, Cc1nc2cc(NC(=O)Nc3ccc(Br)cc3)ccc2o1 -1.6%, CC(=O)Nc1ccc2oc(C)nc2c1 0.35%, CCc1ccc(NC(=O)Nc2cccs2)cc1 38.6%, CCn1c(=O)c(C(=O)NCc2cccnc2)c(O)c2ccccc21 2%, CS(=O)(=O)N1N=C(c2ccco2)CC1c1ccccc1Cl (stereo not drawn) 5.77%, CN(C(=O)CSc1nc(-c2ccccc2)c(-c2ccccc2)o1)C1CCS(=O)(=O)C1 (stereo not drawn) 5.76%, NC(=O)c1c(-c2ccc(Cl)cc2Cl)csc1NC(=O)Cc1ccccc1 6.81%, CC(=O)Nc1ccc(NC(=O)CSc2nnc(-c3ccccc3)n2Cc2ccc3c(c2)OCO3)cc1 5.97%, COC(=O)c1[nH]c2c(c1C)C(=O)CCC2 6.36%, CCN1C(=O)/C(=C2\C=Cc3cc(C)ccc3N2CC)OC1=S 1.65%, CC1=NN(Cc2ccccc2)C(=O)/C1=C\c1ccc(N(C)C)cc1 3.83%, CCOc1cc(/C=C2\C(=O)N(CCC#N)N=C2C)ccc1OCC(N)=O 4.75%, CC1=C(C(=O)OC(C)C)C(c2cn(-c3ccccc3)nc2-c2cccs2)NC(=O)N1 (stereo not drawn) 2.02%, COc1ccccc1C(=O)N1CCN(Cc2nc3cc([N+](=O)[O-])ccc3n2C)CC1 6.22%, Cc1cc(S(=O)(=O)Nc2cccc(Cl)c2)c(C)s1 4.03%, COc1cccc(NS(=O)(=O)c2cc(C)sc2C)c1 11.3%, CC(=O)Nc1ccc(C2=NN(C)C(=NCc3ccccc3)SC2)cc1 -2.31%, N=c1n(Cc2ccc(Cl)cc2)c2ccccc2n1CC(O)COc1ccccc1 (stereo not drawn) 6.49%, COc1ccc(C(=O)N/N=C(\C)c2ccc3c(c2)C2C=CCC2C(c2ccccc2)N3)cc1 (stereo not drawn) 20.2%, Cc1c(Cl)cccc1NS(=O)(=O)c1ccc2c(c1)C1C=CCC1C(c1ccc(C(=O)O)cc1)N2 (stereo not drawn) 47.6%, COc1ccc(N2C(=O)C3CCCN3C2c2ccc(C)cc2)cc1Cl (stereo not drawn) -8.88%, CSCCC(NS(=O)(=O)c1ccc2ccccc2c1)C(=O)O (stereo not drawn) 12.2%, CSCCC(NS(=O)(=O)c1ccc(Cl)c(Cl)c1)C(=O)O (stereo not drawn) -4.93%, O=C(NCCn1cc(SCc2ccc(F)cc2)c2ccccc21)c1ccccc1F 12.4%, COC(=O)c1cccc(Cn2c(Cl)c(/C=N/NC(=O)c3ccccc3Cl)sc2=O)c1 13.4%, O=C(O)c1cccc(Cn2c(Cl)c(/C=N/NC(=O)c3ccccc3O)sc2=O)c1 35.2%, O=C(O)c1cccc(Cn2c(Cl)c(/C=N/NC(=O)c3ccc(O)cc3)sc2=O)c1 53.6%, O=C(O)c1cccc(Cn2c(Cl)c(/C=N/NC(=O)c3cccc(O)c3)sc2=O)c1 34%, COc1ccc(C(=O)N/N=C/c2sc(=O)n(Cc3cccc(C(=O)O)c3)c2Cl)cc1 43.6%, O=C(O)c1cccc(Cn2c(Cl)c(/C=N/NC(=O)c3cc4ccccc4cc3O)sc2=O)c1 -0.68%, COC(=O)/C(=N/Nc1cccc(C)c1)N1CCCc2ccccc21 1.03%, Oc1ccc(CCc2n[nH]c(=S)n2-c2ccc(F)cc2)cc1 -8.27%, COc1ccc(N2C(=O)CC(Sc3n[nH]c(-c4ccccc4)n3)C2=O)cc1 (stereo not drawn) 16.4%, COc1ccc(N2C(=O)CC(Sc3n[nH]c(-c4ccc(C)cc4)n3)C2=O)cc1 (stereo not drawn) 51.7%, CCOc1ccccc1N1C(=O)CC(Sc2ncccc2C(=O)O)C1=O (stereo not drawn) 17.5%, CCOC(=O)CN1C(=O)C(Sc2n[nH]c(-c3ccccc3)n2)CCc2ccccc21 (stereo not drawn) 16.8%, COc1cc2ncnc(NCc3ccccc3)c2cc1OC 14.9%, O=S(=O)(c1cccs1)N1CN(Cc2ccccc2)c2nc3ccccc3nc21 -4.62%, CCC(=O)NCc1csc(-c2cccs2)n1 -3.47%, O=C(NCCN1CCOCC1)NC1(C(F)(F)F)Oc2ccc(Cl)cc2O1 (stereo not drawn) 28.4%, O=C(Nc1cc(N2CCOCC2)ncn1)NC1(C(F)(F)F)Oc2ccccc2O1 5.1%, Cn1nc(C(F)(F)F)c(-c2ccc(F)cc2)c1NC(=O)c1cccnc1 -2.14%, COc1ccc(/C=C2\NC(=O)C(C=NCc3ccccc3)=C2O)cc1 0.26%, COc1ccc(-c2nnc(SCC(=O)NCCc3ccccc3)o2)cc1 -10.2%, CCc1ccc(C(=O)CSc2nc3ccccc3c(=O)[nH]2)cc1 -2.74%, Cc1cc(C)nc(SCC(=O)OCN2C(=O)c3ccccc3C2=O)n1 8.29%, Cc1ccc(C(=O)CSc2nnc(C)s2)cc1 -0.76%, Cn1cnnc1SCC(=O)OCN1C(=O)c2ccccc2C1=O 3.47%, CC(=O)Nc1ccc(NC(=O)CSc2ccc(C)cc2)cc1 -3.31%, Cc1ccc(C(=O)CSc2nc(C)cc(=O)[nH]2)cc1 9.23%, Cc1ccc(NC(=O)CSc2nnc(CCC(=O)O)c(=O)[nH]2)cc1 13.7%, CCCn1c(SCC(=O)c2ccc(CC)cc2)n[nH]c1=O 26.6%
